Molecules are shown by their SMILES. The campaign covered roughly 320,000 compounds. About 1,200 (0.38%) were called active. The entries come from a sample that favours actives as a whole. Unmarked numbers belong to inactive results.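 Rule for the calls: active = inhibition above the screen-wide mean plus 3 SD, limit set per campaign (cut at about 26% in these data); inactive = the rest.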

For this experiment, the target named is Acyl-protein thioesterase 2 (Homo sapiens) (UniProt O95372). Briefly: LYPLA2 inhibitors, primary screen, counter-screen for PME1 inhibitor project, biochemical, fluorescence polarization, FP-Rh probe ABPP (AID 2177).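 Note: 0% = LYPLA2 with DMSO and 100% = wells lacking LYPLA2 enzyme.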 The following applies: recombinant LYPLA2, FP-Rh probe fluorescence polarization; at 5.9 µM; hits give high values. Background: A counterscreen serves to expose hits that act by an unwanted route or on another target.
Acyl-protein thioesterase 2 (Homo sapiens), sequence (O95372 whole entry, looked up): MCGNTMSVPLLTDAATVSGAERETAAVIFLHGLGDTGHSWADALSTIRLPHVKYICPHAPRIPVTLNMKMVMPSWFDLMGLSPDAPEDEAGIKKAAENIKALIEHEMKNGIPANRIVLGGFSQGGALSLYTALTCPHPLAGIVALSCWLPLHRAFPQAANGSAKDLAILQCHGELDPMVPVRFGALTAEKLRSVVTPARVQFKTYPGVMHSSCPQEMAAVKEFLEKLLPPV
Broadly, the inhibition is the change of the read-out against control, counted positive when it falls. On to `O=C(O)CC(Cc1ccccc1)C(=O)Nc1ccc([N+](=O)[O-])cc1` (stereo unspecified), for which the inhibition is -0.26%.
Under `O=C(CN1CCN(C(=O)c2ccco2)CC1)Nc1ccc2c(c1)OCO2` stands -2.14%; under `CCOC(=O)c1cc(=O)c2ccc(OCc3ccccc3)cc2o1`, -1.62%.
Under `COc1ccc(C(C#N)Nc2ccc(C)cc2)cc1` (stereo unspecified) stands 29.2% (active); under `COc1ccc(/C=N/NC(=O)c2ccc(Cl)cc2)cc1COC(C)=O`, -4.59%; under `CCC(Cc1ccccc1)NS(=O)(=O)c1ccc2c(c1)NC(=O)CS2` (stereo unspecified), 1.66%.
As for `O=C(COC(=O)c1cc([N+](=O)[O-])ccc1NCc1ccccc1)NC1CCCCC1`, the figure is 12%.
Regarding `CCCCC[C@H]1CN(C2CCCCC2)C(=O)[C@@H]1CC(=O)NCc1ccc(OC)cc1`, the inhibition is -3.9%.
On to `O=C(c1ccc(F)c(S(=O)(=O)N2CCOCC2)c1)N(CCc1ccccc1)Cc1ccccc1`, for which the inhibition is 5.14%.
Under `NS(=O)(=O)c1ccc(N=Nc2c(O)[nH]c3ccc(Br)cc23)cc1` stands 1.06%; under `Cc1c(C)c2ccc(OCC(=O)N3CCN(c4cccc(Cl)c4)CC3)cc2oc1=O`, 49.8% (active); under `CCOC(=O)c1c(-c2ccccc2)oc2ccc(OCC(=O)NN)cc12`, -13%.
Take `CC(=O)c1ccc(N2CCN(C(=O)C3CCN(S(=O)(=O)c4ccc5c(c4)CC(C)N5C(=O)C4CC4)CC3)CC2)cc1` (stereo unspecified): the inhibition is 75% (active).
Under `CCOC(=O)N1CCN(c2c(NCCN3CCN(c4ccccc4F)CC3)c(=O)c2=O)CC1` stands 1.74%.
As for `Cc1ccc(NC(=O)C(c2ccccc2)N2CCN(C(=O)c3ccco3)CC2)cc1` (stereo unspecified), the figure is 0.07%; as for `COCCn1c(SCC(=O)c2[nH]c(C)c(C(C)=O)c2C)nc2ccccc2c1=O`, -1.43%; as for `Clc1ccc(C2=CSC3=Nc4cccc5cccc(c45)N23)cc1`, 0.51%.
As for `CSc1cccc(NC(=O)CN2C(=O)COc3ccc(S(=O)(=O)N4CCOCC4)cc32)c1`, the figure is 35.7% (active); as for `CC(C)NC(=O)CSc1nnc(COc2ccccc2Cl)o1`, 1.63%; as for `CCOc1ncccc1C(=O)N(CC)CC(=O)Nc1ccc(NC(C)=O)cc1`, -2.58%.
Turning to `Cc1ccccc1NC(=O)Cc1nc(COC(=O)c2cccnc2Cl)cs1`, the inhibition was 2.11%.
`O=S(=O)(Nc1ccc(Cl)cn1)c1cnc(Cl)c(Br)c1`: the inhibition was 2.67%.
As for `COc1ccc(C(=O)OCC(=O)NC(=O)CCSc2ccccc2)cc1`, the figure is 28.6% (active); as for `O=S(=O)(/N=C(/Nc1ccccc1)c1ccccc1)c1cccs1`, 1.19%; as for `Cc1cccc(C(=O)NC(=S)N2CCN(c3ccc([N+](=O)[O-])cc3)CC2)c1`, 0.8%.
Under `c1ccc(-c2ccnc3nc(-n4cccc4)nn23)cc1` stands 5.32%; under `O=C(c1ccc2c(c1)N(Cc1ccc(F)cc1)C(=O)c1ccccc1S2(=O)=O)N1CCN(c2ccccn2)CC1`, 1.84%; under `CN=C1S/C(=C\c2c(OC)cc(OC)cc2OC)C(=O)N1C`, -0.06%.
Turning to `COc1ccccc1C(=O)NC(CCSC)C(=O)N1CCN(C(C)=O)CC1` (stereo unspecified), the inhibition is -2.46%.
For `O=c1[nH]c2cccnc2n1-c1ccc([N+](=O)[O-])cc1`, the inhibition is 0.99%.
On to `COc1ccc(NC(=O)c2ccccc2[N+](=O)[O-])cc1OC`, for which the inhibition is -0.83%.
As for `COc1ccc(-c2nnc(SC(C)C(=O)NC3CC3)o2)cc1` (stereo unspecified), the figure is 1.72%; as for `Cn1cc(CNC(=O)c2ccc(OC3CCN(Cc4ccccn4)CC3)cc2)cn1`, 11%; as for `COc1ccc(N2CCN(C(=O)COc3ccc4c(C)cc(=O)oc4c3)CC2)cc1`, 11.7%.
As for `Cc1onc(C(=O)Nc2ccc3c(c2)OCO3)c1[N+](=O)[O-]`, the figure is 7.4%; as for `O=C(CC1SC(N2CCCC2)=NC1=O)Nc1ccc(C(=O)NCCc2ccc(F)cc2)cc1` (stereo unspecified), 34.5% (active).
In the case of `O=C(C(c1ccccc1)c1ccccc1)N1CCN(CC(O)COc2ccccc2)CC1` (stereo unspecified), the inhibition was 1.24%.
As for `COc1cc(S(=O)(=O)N(Cc2cccs2)C2CC2)ccc1-n1cnnn1`, the figure is 3.27%; as for `Nc1nc(SCC(=O)Nc2ccc(Cl)cc2C(F)(F)F)n[nH]1`, 9.87%.
Under `COC(=O)c1sc(=S)n(-c2ccc(Cl)cc2)c1C` stands 1.95%; under `O=c1[nH]n(-c2ccc([N+](=O)[O-])cc2)c(=O)c2ccccc12`, 33.6% (active).
Regarding `COc1ccc(CN(C)C(=O)Cc2ccsc2)c(OC)c1OC`, the inhibition is 4.71%.
On to `COc1ccc(NC(=O)NCCN2CCN(c3ccc(C)cc3)CC2)c(Cl)c1`, for which the inhibition was -3.78%.
On to `CC[N+](C)(CC)CCC[n+]1c(-c2ccccc2)c2cc(N)ccc2c2ccc(N)cc21`, for which the inhibition is 72.4% (active).
As to `COc1ccc(-c2cc(C(=O)N3CCN(c4ccc(F)cc4)CC3)no2)cc1`, the inhibition is 8.33%.
Under `C[C@H](OC(=O)n1ccnc1)[C@@H]1O[C@@]2(C)CCC[C@@H]1O2` stands 3.91%; under `CCOC(=O)c1cc2cc(-c3c(C(=O)OCC)oc4cc(O)cc(O)c4c3=O)ccc2o1`, 33.9% (active); under `COC(=O)c1cc(NC(=O)c2cccnc2)ccc1N1CCOCC1`, 2.91%.
Under `Cc1ccc(S(=O)(=O)N(C)CC(=O)OCC(=O)N2CC(=O)Nc3ccccc32)cc1` stands 2.05%.
Under `Cc1cc(C)c(S(=O)(=O)N2CCC(C(=O)OCc3c(C)noc3C)CC2)c(C)c1` stands 5.23%.
With `N#CCSc1nn(-c2ccc(F)cc2)c(=S)s1`, the inhibition is -7.24%.
As for `COc1ccc(C(C#N)Nc2ccccc2C)cc1` (stereo unspecified), the figure is 2.16%.
As for `CN(CCc1ccccn1)C(=O)c1ccc(OC2CCN(CCc3ccccc3)CC2)cc1`, the figure is 33.7% (active).
Under `N#Cc1c(/N=C/N2CCCC2)oc(-c2ccccc2)c1-c1ccccc1` stands 4.8%; under `O=S(=O)(Nc1ccc2[nH]ncc2c1)c1ccccc1Cl`, -3.28%.
As to `O=[N+]([O-])c1ccc(N2CCN(CC(O)COc3ccccc3)CC2)cc1` (stereo unspecified), the inhibition was 29.5% (active).
As to `CCN(CC)CCNC(=O)Cn1cnc2sc(C)c(S(=O)(=O)N3CCOCC3)c2c1=O`, the inhibition was -2.7%.
Under `O=c1c(-c2ccc3c(c2)OCCO3)c(C(F)(F)F)oc2cc(O)cc(O)c12` stands 3.69%.
Under `O=C(c1cccs1)C1C(c2ccc(Br)cc2)NC(=S)NC1(O)C(F)(F)F` (stereo unspecified) stands -1.56%.
As for `Cc1ccc(/C=C/C(=O)OCC(=O)Nc2cccnc2Cl)cc1`, the figure is 7.22%; as for `CCN(CC)c1ccc(C(=O)NNC(=O)CCc2nc3ccccc3c(=O)[nH]2)cc1`, 26.9% (active).

For the origin of these results see PubChem BioAssay AID2177 (The Scripps Research Institute Molecular Screening Center, 2009).
